# Among all 65,000 compounds or so, about 1,200 (1.8%) were called active. The entries come from a sample that favours actives as a whole. Values without a mark were called inactive. Cut-off read from the data, not from the text of the source: active = inhibition above about 50%; inactive = the rest.
# Target: Gag-Pol polyprotein (Human immunodeficiency virus type 1 group M subtype B (isolate HXB2)) (UniProt P04585)
# Assay: HIV-1 RT RNase H inhibitors, primary screen, biochemical, fluorescence (AID 565)
# Details: RT-RNase H RNA/DNA duplex cleavage, at 10 µM, hits give high values
row,SMILES,inhibition
1,Cc1nc(C)c(C(=O)Nc2ccc(C)c(F)c2)o1,31.9%
2,Cc1cc(Nc2ccccc2)n(CCC#N)n1,-2.42%
3,COC(=O)c1cc(S(=O)(=O)NC2CCN(Cc3ccccc3)CC2)cn1C,-1.44%
4,CCOC(=O)c1c(NC(=O)CSc2nnc(C)c(=O)[nH]2)sc2c1CCC2,2.54%
5,COc1ccccc1NC(=O)C1=C(C)NC2=C(C(=O)CCC2)C1c1ccc(C)o1 (centres undefined),-19.4%
6,C#CCN1C(=O)C(O)(CC(=O)c2cc(OC)ccc2OC)c2ccccc21 (centres undefined),-25.6%
7,Cc1cccc(NC(=O)COc2ccc(Br)cc2C)n1,-9.39%
8,COC(=O)Nc1ccc(S(=O)(=O)N(C)CC(F)(F)C(F)F)cc1,-4.49%
9,COc1cc(C2C(C(=O)c3ccc(C)o3)=C(O)C(=O)N2Cc2cccnc2)ccc1O (centres undefined),5.97%
10,Cc1ccc(C(=O)NC2CCN(C(=O)N3CCOCC3)CC2)cc1,-0.08%
11,O=C(CC1Nc2ccccc2NC1=O)Nc1ccccc1 (centres undefined),-4.38%
12,CCC1=[N+]([O-])C(C)(/C(C)=N\O)N(O)C1(C)C (centres undefined),50.7% (active)
13,Cc1ccc(C(=O)COc2cccc(NC(=O)c3ccco3)c2)cc1,9.47%
14,COC(=O)C1=C(C)NC2=C(C(=O)c3ccccc32)C1c1ccc(-c2ccc(C(=O)O)cc2)o1 (centres undefined),81.9% (active)
15,COc1cc(C(=O)Nc2nccs2)cc(OC)c1OC,-12.7%
16,O=C(NC1CCCCC1)N1CCc2[nH]c3ccccc3c2C1,-1.26%
17,Cc1ccnc(-n2sc3ccccc3c2=O)n1,84.5% (active)
18,COc1ccc(CCNC(=O)c2cc3sccc3n2C)cc1OC,-5.6%
19,CN(C(=O)CSc1nnnn1-c1ccccc1)C1CCCCC1,-7.53%
20,CCOC(=O)CSC1=C(C#N)C(c2ccco2)C(C(=O)OCc2ccccc2)=C(C)N1 (centres undefined),-11.6%
21,COC(=O)N(c1ccc(OC)cc1)P1(=S)OCCC(C)O1 (centres undefined),94.7% (active)
22,CC(Sc1nncn1C)C(=O)Nc1ccccc1-c1ccccc1 (centres undefined),-1.62%

row,SMILES,inhibition
1,CCOC(=O)c1nc(N)sc1C(=O)OCC,-13.4%
2,O=C(Cn1c(=S)nc2ccccn21)N1CCc2ccccc2C1,-12.1%
3,CCC(=O)Nc1sc(C(=O)N2CCCCC2)c(C)c1C#N,0.57%
4,CS(=O)(=O)N(CC(=O)N1CCN(c2cccc(Cl)c2)CC1)c1ccccc1,-9.31%
5,NC(=O)CSC1=Nc2ccccc2C2=NC(CCC(=O)NCc3ccc(F)cc3)C(=O)N12 (centres undefined),-6.32%
6,Cc1ccc(-n2nc(-c3ccco3)cc2C(=O)NCc2cccnc2)cc1,61.9% (active)
7,COc1ccc(N(Cc2cc3cc(OC)ccc3[nH]c2=O)S(C)(=O)=O)cc1,-0.75%
8,Cc1ccc(NC(=O)c2nc[nH]c2C(=O)N2CCCCC2)c(C(=O)c2ccccc2)c1,2.94%
9,O=C(NCc1ccccn1)c1cc2ccccc2oc1=O,-3.63%
10,CCCOC(=O)CC1C(=O)NCCN1Cc1ccc(F)cc1 (centres undefined),15.5%
11,CCCCc1nc2ccccc2c(=O)n1NC(=O)c1c(O)c2cccc3c2n(c1=O)CC3,4.26%
12,CCN1CCc2c(C#N)c(NCc3ccccc3)nc(NCCO)c2C1,10.1%
13,CC(=O)Oc1cccc(N2C(=O)CC(Nc3ccc(N4CCOCC4)cc3)C2=O)c1 (centres undefined),2.32%
14,CCCCCCn1c(SCC(=O)c2ccccc2)nc2c1c(=O)[nH]c(=O)n2C,54.7% (active)
15,CCOC(=O)c1ccccc1NC(=O)CC1Nc2ccccc2NC1=O (centres undefined),71.6% (active)
16,Cn1c(=NC(=O)c2ccco2)sc2cccc(F)c21,-27.2%
17,COc1ccccc1CNC(=O)CCCn1c(=O)c2ccccc2n(CC(=O)NC2CCCC2)c1=O,-18.8%
18,Cc1nc2nc(COc3ccccc3)[nH]n2c(=O)c1C,-3.44%
19,CCc1ccc2oc(-c3ccc(N)cc3)nc2c1,-12.6%
20,CCc1nnc(NC(=O)CSc2nnc(COc3ccc(C#N)cc3)n2-c2ccccc2)s1,60.1% (active)
21,CCOc1cc(NC(=O)c2ccco2)c(OCC)cc1NC(=O)COc1ccccc1,52.4% (active)
22,COc1ccc(OCCCON2C(=O)c3ccccc3C2=O)cc1,-68.1%

# — PubChem BioAssay AID565 (University of Pittsburgh Molecular Library Screening Center, 2006)
